High-throughput results deposited in PubChem by National Center for Advancing Translational Sciences (NCATS).
Vif-A3G inh = blocks the Vif interaction with human APOBEC3G; Potency, µM (titrated, usually from 46.1 µM), hits mostly inhibitors; AID 602310; HeLa A3G-eYFP + Vif (tagged APOBEC3G with the HIV-1 protein that degrades it), YFP fluorescence, overnight; Q9HC16; 0.076% of 410,000 active; note: nearly all actives have a fitted effect of over 60% in size
Target sequence (Q9HC16 whole entry, looked up): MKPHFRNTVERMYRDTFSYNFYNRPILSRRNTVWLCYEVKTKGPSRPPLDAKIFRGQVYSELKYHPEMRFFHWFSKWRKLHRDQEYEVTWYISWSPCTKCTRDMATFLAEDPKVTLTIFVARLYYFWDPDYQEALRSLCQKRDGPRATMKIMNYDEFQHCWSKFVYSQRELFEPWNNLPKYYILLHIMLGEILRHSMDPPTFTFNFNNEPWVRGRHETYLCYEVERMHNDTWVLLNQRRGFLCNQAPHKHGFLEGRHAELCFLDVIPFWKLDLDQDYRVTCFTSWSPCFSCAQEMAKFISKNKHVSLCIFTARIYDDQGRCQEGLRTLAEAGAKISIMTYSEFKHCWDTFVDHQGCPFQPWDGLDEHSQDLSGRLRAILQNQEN
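Read-out is eYFP fluorescence (Ex 488/Em 500-530) from Vif-expressing HeLa A3G-eYFP cells; more signal means A3G escaped Vif-mediated degradation. Cells plated overnight, compound pinned in, incubated overnight at 37 deg C.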
Epigenetic reg = regulators of epigenetic silencing causing reporter derepression in mouse cells; 0.2% of 280,000 active; murine LDR cells, GFP reporter derepression, 30 h; Potency, µM (top dose mostly 53.9 µM), most hits filed as activators; note: nearly all actives have a fitted effect of over 60% in size
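GFP-positive cell count by laser-scanning cytometry (objects 20–120 um) after 30 h, 37 C compound exposure of murine LDR cells; reporter is CMV-GFP integrated at a silenced locus, inducible by HDAC or DNMT inhibitors.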
Vif-APOBEC3F blk = Vif-A3F binding inhibition; Potency, µM (titrated, usually from 46.1 µM); HeLa A3F-eYFP + Vif (tagged APOBEC3F with the HIV-1 protein that degrades it), YFP fluorescence increase; 0.2% of 390,000 active; note: nearly all actives have a fitted effect of over 65% in size
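Fluorescence increase (Ex 488/Em 500-530) after overnight compound treatment at 37 deg C flags inhibition of Vif-driven A3F-eYFP loss in stable HeLa A3F-eYFP/Vif cells seeded overnight beforehand.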
C127i cell count = changes parental c127i cell counts in epigenetic modulator counter-screen; Potency, µM, hits mostly activators; mouse c127i parental cells, fluorescent cell count, 30 h; shares compounds with Epigenetic reg; AID 493065; 20% of 60 active
HCC4017 viab = HCC4017 cytotoxicity of epigenetic modulator hits; shares compounds with Epigenetic reg; HCC4017 NSCLC viability, CellTiter-Glo ATP luminescence, 72 h; Potency, µM (highest dose often 46.1 µM), usual class: cytotoxic; 30% of 45 active
H358 tox = H358 cytotoxicity of epigenetic modulator hits. shares compounds with Epigenetic reg. H358 NSCLC viability, ATP luminescence, 72 h. Potency, µM (doses to about 46.1 µM), actives largely listed as cytotoxic. 30% of 45 active. AID 493074
Numbers stand for hits; - = inactive; ? = inconclusive; . = no result given. An excerpt weighted towards active compounds, which were near 0.34% of everything screened. Calls come from the whole dose curve; as a rule, active = well fitted curve in the direction sought with a large enough effect; inconclusive = small, poorly fitted or top-dose-only effect, or another doubt; inactive = no such curve, though single readings can be large; an effect the other way counts as inactive or inconclusive.

SMILES	Vif-A3G inh	Epigenetic reg	Vif-APOBEC3F blk	others
Cc1ccc2c(Sc3ccc(Cl)cc3)c(C(=O)N3CCC(C)CC3)[nH]c2c1	-	-	?
O=C(NN1C(=O)c2ccccc2NC1c1ccc([N+](=O)[O-])o1)c1ccc([N+](=O)[O-])cc1 (stereo not given)	?	10µM	-	C127i cell count=-;HCC4017 viab=?;H358 tox=?
COCCNC(=S)N/N=C(\C)c1ccccc1O	?	4.5µM	?	C127i cell count=-;HCC4017 viab=?;H358 tox=?
Cc1ccc(NC(=O)c2c(C)nc3sc(C(=O)NC4CCCC4)c(N)c3c2-c2ccco2)c(C)c1	-	?	2.8µM	C127i cell count=?
COc1cc(/C=C(/C#N)c2nc3ccccc3[nH]2)ccc1OCC(=O)Nc1ccccc1C	-	?	-
COc1cc(/C=N/Nc2snc(SC)c2C#N)ccc1O	?	-	-
COC(=O)c1ccc(NC(=O)c2c(NCc3ccc(OC)c(OC)c3)sc3c2CCCC3)cc1	-	-	-
CN(C)c1ccc(/C=C/c2cccc[n+]2[O-])cc1	-	-	?
COc1cccc(NC(=O)c2sc3nc(C)c(C(=O)Nc4ccc(C)cc4C)c(-c4sccc4C)c3c2N)c1	-	-	-
COc1cccc(/C=N/Nc2nc(Nc3ccccc3)nc(-n3nc(C)cc3C)n2)c1O	-	2.5µM	-	C127i cell count=-;HCC4017 viab=2.5µM;H358 tox=4.4µM
Cc1ccc2nc(/C(C#N)=C/c3cccc(Br)c3)[nH]c2c1	-	?	?
CCOC(=O)c1c(NC(=O)CC2Nc3cc(C)c(C)cc3NC2=O)sc(C)c1C (stereo not given)	-	8.91µM	?	C127i cell count=?
Cc1cc(C)c(Cn2c3ccccc3c3cnn(CC(=O)NCC(C)c4ccccc4)c(=O)c32)c(C)c1 (stereo not given)	-	-	-
CCN1C(=S)SC(=O)C1=C1C=C(C)N(CCO)C(C)=C1	-	14.1µM	-
O=S1(=O)CCOC[C@H](c2ccccc2)N1Cc1ccc(Cl)cc1Cl	-	.	.
CCOC(=O)/C(=C\C=C1/Sc2ccccc2N1CC)C(C)=O	?	16µM	-
CCCCOC(=O)Cn1c2ccc(OC)cc2c2nc3ccccc3nc21	?	?	?	C127i cell count=?;HCC4017 viab=?;H358 tox=?
CC(C)(C)n1ncc2c(=O)n(Cc3ccc(F)cc3Cl)cnc21	-	.	.
CC(C)CC[n+]1ccccc1/C=C/c1ccc(N(C)C)cc1	10µM	.	7.9µM
Nc1nc(SCc2ccccc2Cl)nc2nc3c(cc12)CCCC3	?	-	?
Cc1cccc(N2CCN(C(=O)c3cc4c(=O)[nH]c5ccc(C)cc5c4s3)CC2C)c1 (stereo not given)	-	-	-
CC(=O)[C@H](CC(C)C)NC(=O)[C@@H](CC(C)C)NC(=O)[C@H](CC(C)C)NC(=O)OCc1ccccc1	.	5.01µM	.	C127i cell count=-
Cc1[nH]c2ccccc2c1/C=C/c1ccc2ccccc2n1	11.2µM	.	.
N=c1n(CC(=O)O)c2ccccc2n1Cc1ccccc1Cl	-	-	-
O=S(=O)(c1ccc(-n2cnnn2)cc1)N1CCN(c2cccc(Cl)c2)CC1	-	-	-
SMILES	Vif-A3G inh	Epigenetic reg	Vif-APOBEC3F blk	others
CCCOc1cccc(C(=O)N(Cc2sccc2C)C2CCS(=O)(=O)C2)c1 (stereo not given)	.	-	.
O=C1NC(c2ccc(O)cc2)Nc2ccccc21 (stereo not given)	?	.	-
Cc1ccccc1CN1[C@H](C)[C@H](c2ccccc2)OCCS1(=O)=O	-	.	.
C[n+]1ccc(/C=C/c2ccc(Br)cc2)cc1	-	-	-
CCCN1C(=O)C(Cc2nc3ccccc3c(=O)n2CC)c2ccccc21 (stereo not given)	.	-	.
NC(=S)N/N=C/c1ncc(C(F)(F)F)cc1Cl	?	3.98µM	-	C127i cell count=-;HCC4017 viab=?;H358 tox=?
N=c1n(CC(=O)c2ccc([N+](=O)[O-])cc2)c2ccccc2n1Cc1ccccc1Cl	-	?	?	C127i cell count=-;HCC4017 viab=13µM;H358 tox=?
COc1cccc(N2CCN(S(=O)(=O)c3ccc(-n4cnnn4)cc3)CC2)c1	-	?	-	C127i cell count=-;HCC4017 viab=-;H358 tox=-
O=C(Cn1cnc2onc(-c3ccc(F)cc3)c2c1=O)N1CCN(c2ccc(F)cc2)CC1	-	-	-
CCCCNC(=O)[C@@H]1CC=C[C@@H]2CCN(CCCC)C(=O)[C@@H]21	-	.	.
On1onc2c3cc(-c4ccccc4)nc3ccc21	3.55µM	15.8µM	?
COC(=O)C1=C(C)N(Cc2ccc(OC)cc2)C(=O)/C1=C\c1ccco1	-	?	-
CC(C)(C)c1ccc(Cn2cnc3c(cnn3C(C)(C)C)c2=O)cc1	-	.	.
C/C=C/c1ccc(OCC(=O)OCC(=O)NC2CC2)c(OC)c1	-	?	-	C127i cell count=-;HCC4017 viab=-;H358 tox=-
CC(C)N1CCc2c(sc(NC(=O)c3cc4cc([N+](=O)[O-])ccc4s3)c2C(N)=O)C1	8.91µM	?	?
CCC(/C=C1\Sc2ccc(OC)cc2N1CC)=C\c1sc2ccc(OC)cc2[n+]1CCCS(=O)(=O)[O-]	-	-	-
COc1ccc(C(=O)/C=C/Sc2nc3ccccc3o2)cc1	?	?	-	C127i cell count=-;HCC4017 viab=7.9µM;H358 tox=7.9µM
NC(=O)N/N=C/c1sc(N2CCCCC2)nc1-c1cccs1	?	.	-
O=C(OCc1ccc(F)cc1)c1ccc2c(c1)-c1ccccc1C2=O	-	-	-
O=C1N=C(N2CCOCC2)S/C1=C/c1ccc(-c2ccc(F)cc2)o1	-	-	?
COc1ccccc1OCC(=O)N/N=C/C=C/c1ccc([N+](=O)[O-])o1	?	10µM	10µM	C127i cell count=-;HCC4017 viab=?;H358 tox=14µM
CN1CCc2c(sc(NC(=O)c3cc4cc([N+](=O)[O-])ccc4s3)c2C(N)=O)C1	.	-	.
O=C(O)CNC(=O)[C@@H](CS)Cc1ccccc1	.	-	.
COc1ccc(/C=C2\CCC(C3CCCC3)C2=O)c(OC)c1 (stereo not given)	-	.	-
COc1ccc(NC(=O)c2sc3nc(-c4ccc(OC)cc4)cc(C(F)(F)F)c3c2N)cc1	?	7.08µM	?	C127i cell count=3.98µM
SMILES	Vif-A3G inh	Epigenetic reg	Vif-APOBEC3F blk	others
COc1cc(NC(=O)C2CCN(S(=O)(=O)c3c(C)noc3/C=C/c3c(C)cc(C)cc3C)CC2)cc(OC)c1	-	-	-
CCOC(=O)/C(N=Nc1c(C)n(C)n(-c2ccccc2)c1=O)=C(/O)c1ccccc1	-	-	-
Cc1ccc(Nc2nnc(SC/C(O)=C(\C#N)c3nc4ccccc4[nH]3)s2)c(C)c1	-	-	-
Cc1cc(C)n(-c2nc(Nc3ccccc3)nc(-n3nc(C)cc3C)n2)n1	-	-	-
Cc1cc(Cl)ccc1OCC(=O)N1CCC(c2nc3ccccc3o2)CC1	-	-	-
COc1ccccc1C1c2c(-c3ccc(Cl)cc3)n[nH]c2C(=O)N1c1ccc(C)cc1 (stereo not given)	-	-	-
N#Cc1sc2nc(C3CC3)cc(-c3ccc(Cl)cc3)c2c1N	-	-	-
Cc1csc(NC(=O)CCC(=O)N(CC(=O)NC2CCCC2)Cc2ccccc2)n1	?	.	11µM
O=[N+]([O-])/C(C=Nc1ccccc1O)=C\Nc1ccccc1O	-	?	-	C127i cell count=-;HCC4017 viab=-;H358 tox=?
